Consider 32 sequences from paper PMC12820563, “FoxP3 forms a head-to-head dimer in vivo and stabilizes its multimerization on adjacent microsatellites”.

Over roughly 16,000 sequences, “rpm ratio (pull-down/input)” has its median near 0.94; the highest 2% begin near 1.7. This excerpt belongs to a sample that is enriched for the highest values.

In this experiment the target is T1, MBP-FoxP1dN (Mus musculus, UniProt P58462 326-579).
T1 sequence: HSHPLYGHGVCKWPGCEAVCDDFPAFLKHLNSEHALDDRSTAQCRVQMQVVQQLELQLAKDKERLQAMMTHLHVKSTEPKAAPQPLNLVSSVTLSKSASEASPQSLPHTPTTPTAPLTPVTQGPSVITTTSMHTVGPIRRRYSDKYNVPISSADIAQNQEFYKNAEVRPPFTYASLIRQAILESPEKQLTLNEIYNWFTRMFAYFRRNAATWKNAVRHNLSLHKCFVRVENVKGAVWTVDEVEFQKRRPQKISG
The experiment in a line: PD-seq (MBP pull-down with sequencing); 20 mM Tris-HCl pH 7.5, 100 mM NaCl, 1.5 mM MgCl2, 0.4 uM protein, 0.1 uM dsDNA library, 30 min, room temperature, amylose pull-down; high values mean tight binding. Particulars: protein: recombinant; tags: His6-MBP; chain copies: 2; dsDNA, one strand shown. The method in brief: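 Binding is given as reads-per-million enrichment, pull-down over input, with replicates pooled. The bait was an N-terminus-lacking mouse FoxP3 or FoxP1 fragment with a His6-MBP tag, expressed in E. coli and used at 0.4 µM with 0.1 µM Klenow-filled degenerate double-stranded DNA library for 30 min at room temperature in Tris pH 7.5 buffer with NaCl and MgCl2. Amylose resin pull-down with three washes was followed by proteinase K release, PCR barcoding and Illumina sequencing.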
On to “GATGATTGTTCTCCCAGCTGATGAATTAAATATTTCGAGTAAACAAATTTTCCTAATCTTTCTGTTCAAGCGCCATCTAC”, for which the binding signal was 1.14 RPM ratio (pull-down/input).
The figure for “GATGATTGTTCTCCCAGCTGATGAATTGTTGATCTCGAGTAAACAAATTTTCCTAATCTTTCTGTTCAAGCGCCATCTAC” is 2.06 RPM ratio (pull-down/input).
The figure for “GATGATTGTTCTCCCAGCTGATGAATTGCATCTTTCGAGTAAACAAATTTTCCTAATCTTTCTGTTCAAGCGCCATCTAC” is 1.83 RPM ratio (pull-down/input).
The result for “GATGATTGTTCTCCCAGCTGATGAATTGATTATGTCGAGTAAACAAATTTTCCTAATCTTTCTGTTCAAGCGCCATCTAC” reads 1.31 RPM ratio (pull-down/input); that for “GATGATTGTTCTCCCAGCTGATGAATTTGTATTATCGAGTAAACAAATTTTCCTAATCTTTCTGTTCAAGCGCCATCTAC”, 2.13 RPM ratio (pull-down/input); that for “GATGATTGTTCTCCCAGCTGATGAATTCAAGATCTCGAGTAAACAAATTTTCCTAATCTTTCTGTTCAAGCGCCATCTAC”, 0.814 RPM ratio (pull-down/input).
In the case of “GATGATTGTTCTCCCAGCTGATGAATTTTGTGTATCGAGTAAACAAATTTTCCTAATCTTTCTGTTCAAGCGCCATCTAC”, the binding signal is 2.15 RPM ratio (pull-down/input).
The result for “GATGATTGTTCTCCCAGCTGATGAATTCTTCCAATCGAGTAAACAAATTTTCCTAATCTTTCTGTTCAAGCGCCATCTAC” reads 0.955 RPM ratio (pull-down/input); that for “GATGATTGTTCTCCCAGCTGATGAATTGCCGTAATCGAGTAAACAAATTTTCCTAATCTTTCTGTTCAAGCGCCATCTAC”, 1.39 RPM ratio (pull-down/input).
The figure for “GATGATTGTTCTCCCAGCTGATGAATTGTTTGGATCGAGTAAACAAATTTTCCTAATCTTTCTGTTCAAGCGCCATCTAC” is 1.65 RPM ratio (pull-down/input); for “GATGATTGTTCTCCCAGCTGATGAATTCTGTTTGTCGAGTAAACAAATTTTCCTAATCTTTCTGTTCAAGCGCCATCTAC” it is 2.36 RPM ratio (pull-down/input).
“GATGATTGTTCTCCCAGCTGATGAATTTTTTGTCTCGAGTAAACAAATTTTCCTAATCTTTCTGTTCAAGCGCCATCTAC”: the binding signal is 0.905 RPM ratio (pull-down/input).
Consider “GATGATTGTTCTCCCAGCTGATGAATTCTATTAGTCGAGTAAACAAATTTTCCTAATCTTTCTGTTCAAGCGCCATCTAC”, for which the binding signal is 1.14 RPM ratio (pull-down/input).
In the case of “GATGATTGTTCTCCCAGCTGATGAATTGTTTACATCGAGTAAACAAATTTTCCTAATCTTTCTGTTCAAGCGCCATCTAC”, the binding signal is 2.91 RPM ratio (pull-down/input).
The result for “GATGATTGTTCTCCCAGCTGATGAATTTTGCGCGTCGAGTAAACAAATTTTCCTAATCTTTCTGTTCAAGCGCCATCTAC” reads 1.04 RPM ratio (pull-down/input); that for “GATGATTGTTCTCCCAGCTGATGAATTTGATATTTCGAGTAAACAAATTTTCCTAATCTTTCTGTTCAAGCGCCATCTAC”, 1.13 RPM ratio (pull-down/input).
“GATGATTGTTCTCCCAGCTGATGAATTGCTTTTATCGAGTAAACAAATTTTCCTAATCTTTCTGTTCAAGCGCCATCTAC”: the binding signal is 1.26 RPM ratio (pull-down/input).
For “GATGATTGTTCTCCCAGCTGATGAATTGACTAAGTCGAGTAAACAAATTTTCCTAATCTTTCTGTTCAAGCGCCATCTAC”, the binding signal is 1.03 RPM ratio (pull-down/input).
The result for “GATGATTGTTCTCCCAGCTGATGAATTCTAAAGATCGAGTAAACAAATTTTCCTAATCTTTCTGTTCAAGCGCCATCTAC” reads 0.85 RPM ratio (pull-down/input); that for “GATGATTGTTCTCCCAGCTGATGAATTATTATGATCGAGTAAACAAATTTTCCTAATCTTTCTGTTCAAGCGCCATCTAC”, 1.41 RPM ratio (pull-down/input).
Turning to “GATGATTGTTCTCCCAGCTGATGAATTATGAATATCGAGTAAACAAATTTTCCTAATCTTTCTGTTCAAGCGCCATCTAC”, the binding signal was 1.07 RPM ratio (pull-down/input).
As to “GATGATTGTTCTCCCAGCTGATGAATTTTGTATGTCGAGTAAACAAATTTTCCTAATCTTTCTGTTCAAGCGCCATCTAC”, the binding signal was 1.54 RPM ratio (pull-down/input).
With “GATGATTGTTCTCCCAGCTGATGAATTTCTTGATTCGAGTAAACAAATTTTCCTAATCTTTCTGTTCAAGCGCCATCTAC”, the binding signal was 1.01 RPM ratio (pull-down/input).
The figure for “GATGATTGTTCTCCCAGCTGATGAATTCATGTAATCGAGTAAACAAATTTTCCTAATCTTTCTGTTCAAGCGCCATCTAC” is 1.5 RPM ratio (pull-down/input); for “GATGATTGTTCTCCCAGCTGATGAATTTAATGTTTCGAGTAAACAAATTTTCCTAATCTTTCTGTTCAAGCGCCATCTAC” it is 1.15 RPM ratio (pull-down/input); for “GATGATTGTTCTCCCAGCTGATGAATTTGTAATATCGAGTAAACAAATTTTCCTAATCTTTCTGTTCAAGCGCCATCTAC” it is 1.36 RPM ratio (pull-down/input).
The figure for “GATGATTGTTCTCCCAGCTGATGAATTCATCGCCTCGAGTAAACAAATTTTCCTAATCTTTCTGTTCAAGCGCCATCTAC” is 0.873 RPM ratio (pull-down/input).
The result for “GATGATTGTTCTCCCAGCTGATGAATTTAATTTGTCGAGTAAACAAATTTTCCTAATCTTTCTGTTCAAGCGCCATCTAC” reads 1.25 RPM ratio (pull-down/input).
Turning to “GATGATTGTTCTCCCAGCTGATGAATTCGCTTAATCGAGTAAACAAATTTTCCTAATCTTTCTGTTCAAGCGCCATCTAC”, the binding signal was 0.936 RPM ratio (pull-down/input).
The result for “GATGATTGTTCTCCCAGCTGATGAATTTCTGACATCGAGTAAACAAATTTTCCTAATCTTTCTGTTCAAGCGCCATCTAC” reads 0.96 RPM ratio (pull-down/input); that for “GATGATTGTTCTCCCAGCTGATGAATTGCTCTTCTCGAGTAAACAAATTTTCCTAATCTTTCTGTTCAAGCGCCATCTAC”, 0.889 RPM ratio (pull-down/input); that for “GATGATTGTTCTCCCAGCTGATGAATTATGTTCGTCGAGTAAACAAATTTTCCTAATCTTTCTGTTCAAGCGCCATCTAC”, 1.06 RPM ratio (pull-down/input).
